Experimental data published in PubChem BioAssay.
Values without a mark were called inactive. The source made the active and inactive calls.

Experiment: plasmodial surface anion channel blockers, osmotic lysis – cell-based, P. falciparum Indochina, OD700, 2 h, primary screen (AID 1155);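 further: lysis reports solute entry through the parasite surface anion channel PSAC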
Conditions: P. falciparum Indochina infected erythrocytes, higher = more signal, called active from +8 up or from −8 down
In the case of `[N-]=[N+]=Nc1ccccc1C[C@@]1(C(=O)NCC(O)CO)N=C(c2ccc(OCCCO)cc2)O[C@@H]1c1ccccc1` (stereo not given in full), the z-score is reported as 14.1 (active).
Work on `C=C(CCCC)/C(=C/C[C@H](OC(=O)c1ccncc1)c1cccc(OCCO)c1)c1cnc2ccccc2c1` yielded a z-score of 7.01.
Molecule `COCCOC(=O)N1C(=O)[C@@]2(c3cc(C#Cc4ccc(OC)cc4)ccc31)[C@H](c1ccc(OCCO)cc1)N1[C@H](c3ccccc3)[C@H](c3ccccc3)OC(=O)[C@H]1[C@@H]2C(=O)NC[C@H](O)c1ccccc1` has a z-score of 2.07.
For `CCOC(=O)C1=CC[C@@H](c2ccc(OC)cc2)N(S(=O)(=O)c2ccc(C)cc2)[C@H]1c1ccc(C)cc1`, the z-score was 0.905.
Molecule `COCCOC(=O)N1C(=O)[C@@]2(c3cc(C#CCCO)ccc31)[C@H](c1ccc(OCCO)cc1)N1[C@H](c3ccccc3)[C@H](c3ccccc3)OC(=O)[C@H]1[C@@H]2C(=O)N1CCCCCCC1` has a z-score of 0.877.
Molecule `COC(=O)[C@@]1(Cc2ccc(F)cc2)[C@H]2c3cc(C(=O)N4CCCC4)n(Cc4cc(F)cc5c4OCOC5)c3C[C@H]2CN1C(=O)c1ccccc1` has a z-score of 0.273.
With `C=C(CCCC)/C(=C/C[C@H](OC(=O)c1ccncc1)c1ccc(OCCO)cc1)c1cnc2ccccc2c1` the z-score was 11.9 (active).
In the case of `C=CCOC(=O)[C@@H]1[C@H]2C(=O)O[C@H](c3ccccc3)[C@H](c3ccccc3)N2[C@H](c2ccc(OCCOC(=O)[C@H]3C[C@H]4C(=O)N5CCC[C@H]5C(=O)N4[C@H]3c3cccc(OCCO)c3)cc2)[C@@]12C(=O)Nc1ccc(I)cc12`, the z-score is reported as 1.39.
With `COc1ccc([Si](C)(C)[C@H]2[C@H](CC(=O)N3Cc4ccccc4C[C@H]3CO)O[C@@]3(C(=O)N(C)c4c(Br)cc(C)cc43)[C@@H]2C)cc1` the z-score was 2.16.
`CCCC[C@H]1OB(O)C[C@H]2C1=C(COc1ccccc1)C[C@H]1C(=O)C=CC(=O)[C@H]12` gave a z-score of 0.0962.
Molecule `COCCOC(=O)N1C(=O)[C@@]2(c3cc(C#CCC(C(=O)OC)C(=O)OC)ccc31)[C@H](C(=O)Nc1nc3ccccc3s1)[C@H]1C(=O)O[C@H](c3ccccc3)[C@H](c3ccccc3)N1[C@@H]2c1ccc(O)cc1` has a z-score of 0.575.
`COC(=O)[C@@]1(Cc2ccc(OC)cc2)[C@H]2c3cc(C(=O)N4CCCC4)n(Cc4ccc(Cl)c(C(F)(F)F)c4)c3C[C@H]2CN1C(=O)c1ccccc1` showed a z-score of -0.382.
`Cc1ccc(F)cc1S(=O)(=O)N[C@H]1CCN(Cc2ccc(OC(C)C)cc2)C1` showed a z-score of 0.709.
`COCCOC(=O)N1C(=O)[C@@]2(c3cc(C#CCNC(N)=O)ccc31)[C@H](C(=O)Nc1nc3ccccc3s1)[C@H]1C(=O)O[C@H](c3ccccc3)[C@H](c3ccccc3)N1[C@@H]2c1ccccc1OCCO` gave a z-score of 0.215.
For `CCCCC(O)C1C=CC2C(=O)N(c3ccccc3)C(=O)C2N1Nc1ccc([N+](=O)[O-])cc1` (stereo not given), the z-score was 1.38.
`CCCN1C(=O)[C@@]2(c3ccc([N+](=O)[O-])cc3)CC(=O)N(CC34CC5CC(CC(C5)C3)C4)[C@@H]2c2ccc(CO)cc21` showed a z-score of 0.0149.
`O=C1C=C(c2ccccc2)C(=O)C2=C1CC([C@H]1Oc3ccccc3S(=O)(=O)N3CCC[C@@H]13)=CC2` showed a z-score of 0.445.
Work on `O=C1[C@H]2C=C(I)[C@H](C[C@@H]2OCCCCCCO)[C@@]12CO2` yielded a z-score of 0.713.
With `N#Cc1ccc(-c2cccc(=O)o2)cc1` the z-score was 1.15.
In the case of `N#Cc1ccc(NN2C(C(O)C3CC=CCC3)C=CC3C(=O)N(c4ccccc4)C(=O)C32)cc1` (stereo not given), the z-score is reported as 3.34.
For `COC(=O)C(CC#Cc1ccc2c(c1)[C@]1(C(=O)N2)[C@H](c2ccc(OCCO)cc2)N2[C@H](c3ccccc3)[C@H](c3ccccc3)OC(=O)[C@H]2[C@@H]1C(=O)N1CCCCCCC1)C(=O)OC`, the z-score was 1.59.
For `COCCOC(=O)N1C(=O)[C@@]2(c3ccccc31)[C@H](c1ccc(O)cc1)N1[C@H](c3ccccc3)[C@H](c3ccccc3)OC(=O)[C@H]1[C@@H]2C(=O)N1CCCCCCC1`, the z-score was 0.619.
For `COc1ccc(C(O)C2C=CC3C(=O)N(c4ccccc4)C(=O)C3N2Nc2ccc([N+](=O)[O-])cc2)c2ccccc12` (stereo not given), the z-score was 2.13.
Molecule `O=C1c2ccccc2[C@@]2(Cc3ccccc3N(Cc3ccccc3)C2=O)[C@H](c2ccc(CO)cc2)N1Cc1ccccc1Cl` has a z-score of 0.387.
In the case of `O=C1[C@@H]2[C@@H](CC(COc3ccccc3)=C([C@H](O)CCc3ccccc3)[C@@H]2CO)C(=O)N1Cc1ccccc1`, the z-score is reported as 21.8 (active).
With `COCCOC(=O)N1C(=O)[C@@]2(c3cc(C#CCC(C(=O)OC)C(=O)OC)ccc31)[C@H](C(N)=O)[C@H]1C(=O)O[C@H](c3ccccc3)[C@H](c3ccccc3)N1[C@@H]2c1ccc(O)cc1` the z-score was 12.4 (active).
Molecule `CN(C)CCCNC(=O)[C@@]1(C)c2ccccc2C(=O)N(Cc2ccc(OC(F)(F)F)cc2)[C@H]1c1ccc(CO)cc1` has a z-score of -0.103.
Molecule `CCCC=C(CCC)[C@@H](NC(=O)OCC(C)C)c1ccc(C(=O)OC)cc1` has a z-score of -0.781.
Molecule `COc1ccc(CCNC(=O)[C@@H]2c3ccccc3C(=O)N(Cc3ccccc3OC)[C@H]2c2ccc(CO)cc2)cc1` has a z-score of 0.0323.
`CCCC#C[Si](O[C@H](CC)c1cn(Cc2ccccc2)nn1)(C(C)C)C(C)C` showed a z-score of 0.3.
For `[N-]=[N+]=NCc1ccccc1[C@@H]1OC(c2ccc(OCCCO)cc2)=N[C@]1(Cc1ccccc1N=[N+]=[N-])C(=O)O`, the z-score was 6.73.
In the case of `CN(C)CCCNC(=O)[C@@H]1c2ccccc2C(=O)N(Cc2ccccc2C(F)(F)F)[C@H]1c1ccc(CO)cc1`, the z-score is reported as 0.793.
Molecule `C=CCNC(=O)[C@H]1[C@@H]2C(=O)O[C@@H](c3ccccc3)[C@@H](c3ccccc3)N2[C@@H](c2ccc(OCCO)cc2)[C@]12C(=O)Nc1ccccc12` has a z-score of 1.01.
In the case of `O=C1O[C@@H](c2ccccc2)[C@@H](c2ccccc2)N2[C@@H](c3ccccc3OCCO)[C@]3(C(=O)Nc4ccc(C#CCCO)cc43)[C@@H](C(=O)NC[C@H](O)c3ccccc3)[C@H]12`, the z-score is reported as 0.913.
`C[C@]1(C(=O)O)c2ccccc2C(=O)N(Cc2cc(F)cc(C(F)(F)F)c2)[C@H]1c1ccc(CO)cc1` showed a z-score of -0.0481.
